Screening data: PubChem BioAssay, NMMLSC
RGS7-Gao – regulators of human RGS7-Galphao interaction; P09471; Multiplexed bead flow cytometry, RGS7-Galphao binding; actives lie on both sides; AID 1439; hit rate 0.35% among 220,000; binding response (% of control), % at 10 µM; in the data active means binding response below about 49% or above about 150%; inconclusive means no clear call, values can overlap the other calls; inactive means in between;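 further: fluorescent Galphao held in activated GDP-AlF4 state binding bead-coupled RGS7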
Target sequence (P09471 whole entry, looked up): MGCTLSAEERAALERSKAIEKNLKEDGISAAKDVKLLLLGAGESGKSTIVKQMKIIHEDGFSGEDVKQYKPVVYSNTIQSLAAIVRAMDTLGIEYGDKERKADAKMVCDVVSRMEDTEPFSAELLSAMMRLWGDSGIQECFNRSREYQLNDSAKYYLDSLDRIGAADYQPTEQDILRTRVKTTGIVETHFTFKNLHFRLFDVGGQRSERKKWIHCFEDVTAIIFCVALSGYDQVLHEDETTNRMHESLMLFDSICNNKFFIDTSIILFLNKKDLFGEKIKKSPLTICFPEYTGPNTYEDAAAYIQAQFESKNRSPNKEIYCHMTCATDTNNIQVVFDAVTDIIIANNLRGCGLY
RGS16-Gao HTS – regulators of human RGS16-Galphao interaction | O15492+P09471 | bead-based flow cytometry RGS16-Galphao binding, fluorescence; actives lie on both sides | binding response (% of control), % at 10 µM | hit rate 0.38% among 220,000 | AID 1441; call rule not given here;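 further: Galphao activated by GDP with aluminum fluoride before binding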
Target sequence (O15492 whole entry, looked up): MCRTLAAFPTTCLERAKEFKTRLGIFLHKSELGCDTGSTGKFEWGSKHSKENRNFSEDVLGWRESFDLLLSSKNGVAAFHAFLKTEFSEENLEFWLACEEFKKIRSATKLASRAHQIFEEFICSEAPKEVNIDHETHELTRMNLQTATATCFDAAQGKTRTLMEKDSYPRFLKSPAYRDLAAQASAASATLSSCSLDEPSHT
Target sequence (P09471 whole entry, looked up): as the sequence (P09471 whole entry, looked up) above
GSH fluor – GSH bead compound fluorescence profile; hit rate 0.25% among 190,000; fluorescence (KMESF) at 10 µM; GSH beads flow cytometry, compound fluorescence 488/530 nm; hits give high values; AID 1776; in the data active means fluorescence above about 89;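 further: glutathione beads carrying GST-tagged Bcl family fusion proteins plus one bare bead set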
RGS8-Gao – human RGS8-Galphao interaction regulation; P09471; multiplexed bead flow cytometry, RGS8-Galphao binding; actives lie on both sides; response (percent of control binding), % at 10 µM; hit rate 0.34% among 220,000; in the data active means response below about 60% or above about 140%; inactive means in between;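 further: Galphao activated as the GDP aluminium fluoride complex binding bead-coupled RGS8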
Avidin bead fluor – avidin bead compound fluorescence profile; Avidin beads, compound fluorescence 488/530 nm, flow cytometry; hits give high values; fluorescence (KMESF) at 10 µM; hit rate 0.38% among 220,000; in the data active means fluorescence above about 47
RGS4-Gao reg – human RGS4-Galphao interaction regulation; P09471; Multiplexed bead flow cytometry, RGS4-Galphao binding; actives lie on both sides; binding response (% of control), % at 10 µM; hit rate 0.33% among 220,000; in the data active means binding response below about 49% or above about 150%; inactive means in between;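 further: fluorescent Galphao activated with aluminum fluoride binding bead-coupled RGS4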
Numbers stand for hits; - = inactive; ? = inconclusive; . = no result shown; [ ] = dose if it differs, or a comment. Compounds with a hit are over-represented: about 1.2% of the library has one in this group of screens.

SMILES	RGS7-Gao	RGS16-Gao HTS	GSH fluor	RGS8-Gao	Avidin bead fluor	RGS4-Gao reg
COc1ccc(C(=O)Nc2ccc(S(=O)(=O)N3CCOCC3)cc2)cc1OC	-	-	-	-	-	-
Nc1cc(N)nc(CS)n1	?	-	.	-	-	-
COCCCNC(=O)CSC1=Nc2ccccc2C2=NC(Cc3c[nH]c4ccccc34)C(=O)N12 (stereo not given)	-	-	-	-	-	-
Nc1nonc1/C(=N/O)N1CCN(CCO)CC1	-	-	261	-	-	-
CN(C(=O)COC(=O)c1ccc(=O)n(Cc2ccccc2)n1)c1ccccc1	-	-	-	-	-	-
COc1ccc(C(O)c2coc3ccc(O)c(CN(C)C)c23)cc1 (stereo not given)	-	-	-	-	83	-
O=S1(=O)N=C(N=Nc2c(O)[nH]c3ccccc23)c2ccccc21	11.8	4.8	-	16.9	-	12.5
CS(=O)(=O)N1CCN(c2ccc([N+](=O)[O-])c(NCc3ccc(Cl)cc3)c2)CC1	-	-	99	-	-	-
O=C1/C(=C\c2ccc(O)c(O)c2)C(c2ccccc2)=NN1c1ccccc1	-	-	-	-	-	-
CCc1c(C(=O)NNC(=S)NC2CCCCC2)csc1C	?	-	-	-	-	-
CCOC(=O)c1sc(C)c2c1NC(C)(c1cccs1)NC2=O (stereo not given)	-	-	-	-	-	-
Cc1ccc(S(=O)(=O)Nc2nc(C)c(NC(=O)OCCCl)s2)cc1	-	-	-	-	62	-
COc1ccc(NC(=O)COC(=O)[C@@H](NC(=O)c2c(F)cccc2F)C(C)C)cc1	164[activator]	-	-	142[activator]	-	150[activator]
O=C(NCc1ccco1)C(C(=O)c1ccc(F)cc1)n1ccccc1=O (stereo not given)	-	-	-	-	-	-
COc1cc([N+](=O)[O-])ccc1NC(=O)CSc1n[nH]c(C(C)C)n1	-	-	-	-	-	-
CCOC(=O)c1sc(NC(=O)C2CC2)cc1C	-	-	-	-	-	-
Cc1ccc(CSc2nccc(-c3c(C)nc4ccccn34)n2)cc1	?	-	.	-	-	-
CCn1c(SCC(=O)N2CCCCC2C)nnc1-c1ccc(S(=O)(=O)N2CCN(C)CC2)cc1 (stereo not given)	-	-	264	-	-	-
Cc1ccccc1-n1nc(C(=O)O)c(C)c(C#N)c1=O	-	-	255	-	-	-
COc1ccccc1NC(=O)CCN1CCN(Cc2ccccc2)CC1	-	-	-	-	-	-
COc1ccc(NC(=S)N2CCCC2)cc1OC	-	-	-	-	-	-
C=CCNC(=O)/C(=C\C=C\c1ccccc1)NC(=O)c1ccc(OCCCC)cc1	13	1.7	-	12	-	20
COc1ccc(NC(=S)N(CCN(C)C)C(C)c2ccco2)cc1Cl (stereo not given)	-	-	152	-	-	-
OC(CSc1ccccc1Cl)CN1CCN(c2ccccc2F)CC1 (stereo not given)	-	-	-	-	89	-
CC(C)N(Cc1ccccc1)C(=O)Cn1c(=O)cnc2ccccc21	?	-	.	-	49	-
SMILES	RGS7-Gao	RGS16-Gao HTS	GSH fluor	RGS8-Gao	Avidin bead fluor	RGS4-Gao reg
Cc1ccc(N=Nc2ccc(O)c3ncccc23)cc1C	-	-	-	-	-	-
Cc1cccc(Nc2cnn(C34CC5CC(CC(CC(=O)O)(C5)C3)C4)c(=O)c2Cl)c1	-	-	-	-	-	-
COCCCNC(=O)Cn1cc2c(n1)CCCCC2	-	-	-	-	-	-
CCC(CO)NC(=O)c1ccccc1C(F)(F)F (stereo not given)	?	-	.	-	-	-
O=C(NC1CCS(=O)(=O)C1)C1C2CC3CC(C2)CC1C3 (stereo not given)	-	-	-	-	55	-
COc1ccc(CCNCc2csc3nc4ccccc4n23)cc1OC	-	-	-	-	-	-
Cc1cc(N2CCOCC2)nc(N2CCOCC2)n1	?	-	-	-	-	-
COc1ccc(/C=C/C(=O)c2ccccc2)cc1COc1ccccc1F	-	-	-	-	90	-
COc1ccc(Cl)cc1C(=O)Nc1nnn(C)n1	-	-	257	-	-	-
CC(=O)Nc1nonc1-c1nc2ccccc2n1CCC#N	-	-	-	-	-	-
COc1ccc(Cn2c(=O)[nH]c3cc(C(=O)NCc4ccc5c(c4)OCO5)ccc3c2=O)cc1	-	-	-	-	65	-
Cc1ccc(NC(=O)CN2C(=O)N/C(=C/c3cccn3-c3ccc(C(=O)O)cc3)C2=O)cc1	-13	-	-	28	-	26
COc1ccc(NC(=O)Nc2nc(C)cc(C)n2)c(OC)c1	?	-	.	-	-	-
Cc1ccccc1-n1c(=O)c(C#N)cc2c(=O)n3ccccc3nc21	-	-	-	-	-	-
O=C(C1CCN(S(=O)(=O)N2CCC3(CC2)OCCO3)CC1)N1CCN(Cc2ccccc2)CC1	-	-	-	-	133	-
O=C(CSc1nnc(-c2ccc(S(=O)(=O)N3CCCC3)cc2)o1)NCc1ccccc1	-	-	113	-	-	-
CSCCC(NS(=O)(=O)c1ccc(Cl)cc1)C(=O)OCC(=O)c1ccc(F)cc1 (stereo not given)	-	-	-	-	-	-
O=C(CSc1nccc(=O)[nH]1)c1cc2ccccc2o1	?	-	.	-	-	-
COCCOc1ccc(C(F)(F)F)cc1NC(=O)c1ccc(C)cc1	-	-	-	-	59	-
COC(=O)c1ccccc1NC(=O)c1nc2nc(C)cc(C)n2n1	-	-	-	-	134	-
COc1cccc(-n2c(SCC#N)nnc2-c2cnccn2)c1	-	-	247	-	-	-
COC(=O)C1=C(C)NC(=O)C1(NC(=O)CN1CCCC1=O)C(F)(F)F (stereo not given)	-	-	-	-	55	-
CCc1ccc(-n2c(=O)c3c(C)c(C)sc3n(CC(=O)NCC3CCCO3)c2=O)cc1 (stereo not given)	-	-	-	-	-	-
CCOC(=O)C1(Cc2cccc(OC)c2)CCN(Cc2cnc(C)s2)CC1	-	-	-	-	-	-
CN(C)S(=O)(=O)c1cccc(NC(=S)N2CCc3ccccc32)c1	?	-	-	-	154	-
SMILES	RGS7-Gao	RGS16-Gao HTS	GSH fluor	RGS8-Gao	Avidin bead fluor	RGS4-Gao reg
Cc1ccc(-c2nn(CCC(=O)O)cc2CCC(=O)O)cc1	-	-	-	-	-	-
O=C(O)c1cc2nc3c(c(C(F)(F)F)n2n1)CCc1ccccc1-3	1.4	-6.0	-	19.4	.	-11.5
CCOC(=O)c1sc(NC(=S)NC(=O)C2CCCC2)cc1C	-	-	-	-	49	-
O=S(=O)(N1CCCCC1)n1nnc2ccccc21	-	-	-	-	49	-
Cc1nn(CC(=O)NCC2CCCO2)c(=O)c2ccccc12 (stereo not given)	-	-	270	-	-	-
O=C(CSC1=NCCS1)N1CCOCC1	-	-	249	-	-	-
